Test system: VDR:RXRa (NR concentration 270 nM, RXRa partner concentration 90 nM)
Experiment: PBM binding z-score (relative to random genomic background probes); higher = stronger binding; sequences stand for … in GC…GCGATTGACAGCGTAGAATGAAGG
Method: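 Protein-binding microarray (Agilent 4x180K custom design, double-stranded 60-nt probes: 5' GC cap, 34-nt variable region, 24-nt constant primer region; full probe sequence given). Purified or IVT nuclear receptor:RXRα heterodimers (3:1 NR:RXRα, mostly 270:90 nM) or homodimers were incubated for 1 h in PBS with 2% milk and no ligand, then detected with Alexa488 antibodies. Fluorescence from o1-orientation probes (~5 replicates averaged) was converted to z-scores against 500 random hg19 background probes. Variable regions are seed direct-repeat (DR0–DR5) sites, all their single-nucleotide variants and half-site ablations.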

Sequence	PBM binding z-score
CCTAGTAGGTTATGGGGCATTCAGGCAACGGTGA	0.233
CCGAGTAGGTTACGAGGGGACATTCAGTGCGAAT	2.82
CTATGTAGGCTAAGGGGGTCATTCAGTTTGAAAG	6.41
CGTCAAAGTTCAACTAAGGTAACTTAAAGCACGC	4.76
GATAGTTGGTCAGTAAAAGGTCACACACCGGTCG	3.94
CCTACTGGGCCATTCAGAGGACATTGATCATATG	-0.347
TCGAGTAGGTTACGGGGGCATGCAGGGATGAAGA	3.43
CCCCGGAGGACAGAAGGTCAGAGCTGTCCGCTTT	0.723
ATATGTAGGATAGGGTCATTCAGAAAGTAGGGAA	3.79
ATATGGAGGTTAGCTGGGGTCATTCAGACTAGGC	6.86
CCTTACGGGTCACTCTAGGTTATAGCATCGGAGT	3.67
TATCCTAGGTCAGATCGGGCCAGTATACGCTATA	1.51
TAGCCTAGGTCACGGGCCAGTATACCACGCGAAC	2.94
ATATGTAGGTTCGGGTCATTCAGAAAGTAGGGAA	3.72
TCGAGTAGGTTAAGGGGGCATTCAGGGATGAAGA	3.35
ATATGTACGTTAGGGTCATTCAGAAAGTAGGGAA	4.24
CTGAGTAGGTTACGAGGGGGCATTCAGTGCGAAT	5.14
CGAATTAGGTCAAAGGACAGTGAAAGGCGACGTA	1.65
ATATGTAGGTTAGGGTGATTCAGAAAGTAGGGAA	1.09
CTATGTAGGTTAAGGCGGTCATTCAGTTTGAAAG	3.84

Sequence	PBM binding z-score
CGAACTAGGTCACCAGGACAGTTAAGAGGTTGGA	2.11
GTACCAAGGTGAATAGGTCGTTGATGAGTAGGCG	0.95
TCTGCTTGGTCAACGATGGTCAGCTAATCTGCTA	-0.63
CCGAGTAGGTTACGAGGGGGCATTCATTGCGAAT	4.7
TCTAGTTGGTGACGGAGGTCACACACGACGGGTA	3.98
ATATGTAGGTTAGCTGGGGTCATTCCGACTAGGC	6.1
CCCAGTAGGTTACGAGGGGGCATTCAGTGCGAAT	5.29
CCGGGTAGGTTACGAGGGGGCATTCAGTGCGAAT	5.31
CGAACTAGGTCAAAGAACAGTGAAAGGCGACGTA	0.943
CGTCGGAGGACAACAGGAGGTCAGAGCTGCCAGA	2.05
CGAACTAGGTCACCTGGACAGTGAAGAGGTTGGA	2.34
CGTCCAAGGTCAAGCTCAGTGAAAGAGACTCGAA	4.06
CTAACTAGGTCACAGAGGTCAAAGTCCGTGCGTA	8.06
TCGAGTAGGTTACGGGGGCGTTCAGGGATGAAGA	3.7
CCTAGTTGGTCAGGAAGTCACACACCGGATATGA	0.604
ATCGAAAGGGCGTGAGGTGAGTATACAGAAAGGC	0.49
TAGCCTAAGTCATGGGCCAGTATACCACGCGAAC	-0.25
ACTAGTTGGTCACCTGAGGTCACACACAATTCGG	5.23
CCTAGTTGGTCAGGAGGTCACATACCGGATATGA	3.57
ATATGTAGGTTAGGGTAATTCAGAAAGTAGGGAA	1.09

From the supplement of paper PMC6555819
